Source: PubChem BioAssay AID720607 (Broad Institute, 2013)
Inconclusive results are not listed. Calls of active or inactive are those of the source.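 Rule for the calls: active = compounds that lower cell viability with a fitted half-maximal potency within a set limit tied to top dose; inconclusive = flat fitted activity from -70 to -30, or unreliable fit; inactive = flat near zero, opposite effect, or weaker potency.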

Experiment: CCRF-CEM leukemia cell viability loss, dose response, HRAS target identification, CellTiter-Glo ATP luminescence, 8/24/48 h, dry powder (AID 720607)
Details: 8-48 h; for activity change: top conc, at 35 µM, stronger effect = lower value

## C#CCCCC(=O)NCCOCCOCCOc1ccc(N(C(=O)CCl)C(C(=O)NCCc2ccccc2)c2cccs2)cc1Cl (stereo not drawn)
8 h series
  activity change: -87.7%
24 h series
  activity change: -97.5%

## Cc1onc(C(=O)N2CCN(C(c3ccc(Cl)cc3)c3ccc(Cl)cc3)CC2)c1[N+](=O)[O-]
8 h series
  activity change: -63.7%
24 h series
  activity change: -96.7%

## Cc1onc(C(=O)N2CCN(C(c3ccncc3)c3ccncc3)CC2)c1[N+](=O)[O-]
8 h series
  activity change: -2.67%
24 h series
  activity change: -2.69%
At 35 µM (top of the series)
  activity change, negative = cytotoxicity: -4.38% (inactive)

## COc1ccc(N(C(=O)CCl)C(C(=O)NCCc2ccccc2)c2cccs2)cc1Cl (stereo not drawn)
8 h series
  activity change: -85.7%
24 h series
  activity change: -98%

## COC(=O)c1ccc([C@@H]2c3[nH]c4ccccc4c3C[C@@H](C(=O)OC)N2C(=O)CCl)cc1
8 h series
  activity change: -77.8%
24 h series
  activity change: -98.1%

## CC(C)(C)OC(=O)NCCOCCOCCOc1ccc(N(C(=O)CCl)C(C(=O)NCCc2ccccc2)c2cccs2)cc1Cl (stereo not drawn)
8 h series
  activity change: -88.9%
24 h series
  activity change: -98.2%
